Assay results published in PubChem BioAssay.
The source made the active and inactive calls.

Columns and labels:
[1] = system: PRMT1 (protein arginine N-methyltransferase 1); assay: PRMT1 binders on small-molecule microarrays, primary screen, biochemical, small-molecule microarray, 635 nm fluorescence (AID 1088); conditions: small-molecule microarray binding, higher = more signal;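 also: binding of Prmt1 protein to compounds spotted on small-molecule microarray slides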
[2] = yeast growth modulation, basal conditions, primary screen, YJM789 clinical isolate, OD600, 24 h (AID 1089);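 also: growth of clinical yeast isolate S. cerevisiae YJM 789 seeded 1000 cells per well; test concentration not given here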; conditions: S. cerevisiae YJM789 growth, higher = more signal, called active from +8 up or from −8 down
[3] = fission yeast growth modulation, primary screen, strain 972, OD600, 24 h, no modulator (AID 1090);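 also: basal condition with compound alone and no growth modifier present; test concentration not given here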; conditions: S. pombe 972 growth, higher = more signal, called active from +8 up or from −8 down
[4] = S. cerevisiae growth modulation with rapamycin, primary screen, strain BY4716, OD600, 96 h (AID 1091); conditions: higher = more signal, called active from +8 up or from −8 down; also: test concentration not given here
[5] = target: Torsin-1A-interacting protein 2 (Homo sapiens) (UniProt Q8NFQ8); assay: LULL1 binders on small-molecule microarray, primary screen, cell lysate, human LULL1 lysate, 635/667 nm fluorescence (AID 1092); conditions: hLULL1 lysate binding, 635 nm fluorescence, higher = more signal;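 also: probe is lysate of COS7 cells overexpressing human LULL1; score merges per-feature 667 nm fluorescence with signal-to-noise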
Torsin-1A-interacting protein 2 (Homo sapiens), sequence (Q8NFQ8 whole entry, looked up): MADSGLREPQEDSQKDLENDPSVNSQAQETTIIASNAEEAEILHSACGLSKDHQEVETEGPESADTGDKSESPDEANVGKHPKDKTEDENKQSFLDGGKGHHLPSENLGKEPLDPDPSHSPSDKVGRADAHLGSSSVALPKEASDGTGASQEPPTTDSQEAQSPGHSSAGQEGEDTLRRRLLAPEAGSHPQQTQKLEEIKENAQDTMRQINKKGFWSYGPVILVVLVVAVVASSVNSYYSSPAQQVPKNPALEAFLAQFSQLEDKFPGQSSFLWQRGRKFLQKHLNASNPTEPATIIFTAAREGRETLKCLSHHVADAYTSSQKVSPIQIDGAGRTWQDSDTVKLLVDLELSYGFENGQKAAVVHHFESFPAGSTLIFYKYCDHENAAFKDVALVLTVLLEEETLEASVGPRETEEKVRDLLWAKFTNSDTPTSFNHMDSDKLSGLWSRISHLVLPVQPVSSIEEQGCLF

[6] = E. coli growth modulation, two-sided OD650, primary screen, E. coli filamentation project, strain DRC41, 24 h (AID 1093); conditions: OD650, 24 h, higher = more signal, called active from +8 up or from −8 down;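 also: MC1000 strain lacking acrAB efflux and sulA so SOS filamentation is blocked; test concentration not given here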
[7] = small-molecule microarray binders of probe aLefty2, primary screen, biochemical, biotinylated probe, 635/667 nm fluorescence (AID 1094); conditions: higher = more signal;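 also: score merges spot fluorescence near 667 nm with spot signal-to-noise ratio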
[8] = system: Noggin (protein binding on small-molecule microarray); assay: Noggin binders on small-molecule microarray, primary screen, biochemical, 635/667 nm fluorescence (AID 1095); conditions: 635 nm fluorescence, higher = more signal;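 also: score merges 667 nm feature fluorescence with signal to noise over triplicate slides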
[9] = target: Neurogenic locus notch homolog protein 3 (Homo sapiens) (UniProt Q9UM47); assay: NOTCH3 binders on small-molecule microarray, primary screen, biochemical, 635/667 nm fluorescence (AID 1096); conditions: NOTCH3 binding, 635 nm fluorescence, higher = more signal
Neurogenic locus notch homolog protein 3 (Homo sapiens), sequence (Q9UM47 whole entry, looked up): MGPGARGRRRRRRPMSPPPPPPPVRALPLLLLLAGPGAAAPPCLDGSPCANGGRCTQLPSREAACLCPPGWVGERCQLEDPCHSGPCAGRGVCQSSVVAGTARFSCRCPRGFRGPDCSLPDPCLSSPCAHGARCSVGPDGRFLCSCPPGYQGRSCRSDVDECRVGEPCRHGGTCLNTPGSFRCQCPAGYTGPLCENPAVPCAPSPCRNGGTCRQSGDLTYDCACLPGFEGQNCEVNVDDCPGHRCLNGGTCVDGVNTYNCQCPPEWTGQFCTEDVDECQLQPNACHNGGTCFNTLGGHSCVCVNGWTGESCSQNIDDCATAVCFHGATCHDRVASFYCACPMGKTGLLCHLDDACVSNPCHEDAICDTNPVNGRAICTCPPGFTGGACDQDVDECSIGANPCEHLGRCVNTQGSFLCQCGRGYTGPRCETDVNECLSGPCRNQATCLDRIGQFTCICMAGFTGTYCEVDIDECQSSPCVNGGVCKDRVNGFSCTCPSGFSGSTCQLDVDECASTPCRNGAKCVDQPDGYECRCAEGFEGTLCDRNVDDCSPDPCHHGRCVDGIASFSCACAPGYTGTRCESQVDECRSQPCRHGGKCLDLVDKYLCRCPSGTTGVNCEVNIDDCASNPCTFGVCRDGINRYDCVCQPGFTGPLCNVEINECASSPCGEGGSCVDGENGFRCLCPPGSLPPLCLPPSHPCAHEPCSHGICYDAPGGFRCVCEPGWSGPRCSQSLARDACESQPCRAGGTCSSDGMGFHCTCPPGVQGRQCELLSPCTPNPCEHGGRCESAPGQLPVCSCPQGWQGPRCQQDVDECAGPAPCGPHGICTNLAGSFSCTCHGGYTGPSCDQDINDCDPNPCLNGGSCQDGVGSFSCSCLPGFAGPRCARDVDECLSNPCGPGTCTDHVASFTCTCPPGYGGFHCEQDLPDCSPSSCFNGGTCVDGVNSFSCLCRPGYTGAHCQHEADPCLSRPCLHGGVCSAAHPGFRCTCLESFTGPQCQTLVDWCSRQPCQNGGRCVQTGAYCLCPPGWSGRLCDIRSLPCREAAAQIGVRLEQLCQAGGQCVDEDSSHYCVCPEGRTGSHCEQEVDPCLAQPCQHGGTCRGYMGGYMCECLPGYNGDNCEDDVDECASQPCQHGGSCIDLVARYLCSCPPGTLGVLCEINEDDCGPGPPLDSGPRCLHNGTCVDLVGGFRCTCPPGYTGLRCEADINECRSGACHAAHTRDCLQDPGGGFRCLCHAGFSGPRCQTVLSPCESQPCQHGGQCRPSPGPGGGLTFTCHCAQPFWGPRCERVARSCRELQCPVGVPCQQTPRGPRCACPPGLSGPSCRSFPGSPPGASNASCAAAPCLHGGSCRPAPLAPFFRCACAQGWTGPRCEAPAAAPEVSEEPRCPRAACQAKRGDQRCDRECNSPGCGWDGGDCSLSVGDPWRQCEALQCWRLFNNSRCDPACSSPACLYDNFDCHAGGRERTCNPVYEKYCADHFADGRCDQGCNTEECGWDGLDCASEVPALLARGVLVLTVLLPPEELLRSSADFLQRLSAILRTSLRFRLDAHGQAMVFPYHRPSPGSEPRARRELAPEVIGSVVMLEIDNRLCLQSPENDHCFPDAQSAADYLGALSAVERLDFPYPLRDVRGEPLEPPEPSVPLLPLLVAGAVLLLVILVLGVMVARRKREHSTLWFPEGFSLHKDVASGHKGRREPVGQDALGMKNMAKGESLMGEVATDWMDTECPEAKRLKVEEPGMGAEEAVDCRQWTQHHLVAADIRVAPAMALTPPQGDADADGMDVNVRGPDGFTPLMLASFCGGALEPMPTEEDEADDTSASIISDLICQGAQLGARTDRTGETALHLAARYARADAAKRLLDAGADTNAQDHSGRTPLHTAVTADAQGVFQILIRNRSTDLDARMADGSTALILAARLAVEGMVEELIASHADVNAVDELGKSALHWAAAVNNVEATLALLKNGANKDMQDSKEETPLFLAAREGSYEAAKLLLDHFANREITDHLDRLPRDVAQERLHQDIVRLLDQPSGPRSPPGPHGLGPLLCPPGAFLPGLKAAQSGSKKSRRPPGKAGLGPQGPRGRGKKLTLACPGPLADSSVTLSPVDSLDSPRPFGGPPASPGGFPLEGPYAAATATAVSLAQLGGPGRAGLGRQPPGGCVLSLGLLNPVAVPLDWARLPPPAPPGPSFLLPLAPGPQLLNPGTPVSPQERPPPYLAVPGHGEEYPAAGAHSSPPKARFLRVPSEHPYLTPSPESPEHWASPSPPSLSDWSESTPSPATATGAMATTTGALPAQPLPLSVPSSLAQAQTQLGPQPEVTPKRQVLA

[10] = small-molecule microarray binders of probe aEGFR, primary screen, biochemical, biotinylated probe, 635/667 nm fluorescence (AID 1097); conditions: higher = more signal;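 also: probe is a biotinylated anti-EGFR antibody binding compounds printed on slides; score combines fluorescence near 667 nm and signal to noise of each spot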
[11] = system: Plasmodium falciparum Sir2 (PF13_0152, Sir2A); assay: pfSir2 binders on small-molecule microarrays, primary screen, biochemical, small-molecule microarray, 635 nm fluorescence (AID 1098); conditions: small-molecule microarray binding, fluorescence 635 nm; higher = more signal;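 also: score merges spot fluorescence intensity with its signal-to-noise ratio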
[12] = small-molecule microarray binders of probe aDKK1, primary screen, biochemical, biotinylated probe, 635/667 nm fluorescence (AID 1099); conditions: higher = more signal;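 also: score merges 667nm spot fluorescence with signal to noise across triplicate slides; reference of the scale not given here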
[13] = small-molecule microarray binders of probe aCHRDL2, primary screen, biochemical, biotinylated probe, 635/667 nm fluorescence (AID 1100); conditions: higher = more signal
[14] = splicing luciferase reporter signal modulators, primary screen, spliceosome inhibition project, cell-based, HEK293, splice +/- reporter (AID 1101); conditions: luminescence, 24 h, higher = more signal, called active from +8 up or from −8 down;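 also: HEK293 cells carrying a splicing-competent luciferase reporter gene; test concentration not given here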
[15] = target: Fibroblast growth factor 10 (Homo sapiens) (UniProt O15520); assay: FGF10 binders on small-molecule microarrays, primary screen, biochemical, small-molecule microarray, 635 nm fluorescence (AID 1102); conditions: FGF10 binding, fluorescence 635 nm, higher = more signal
Fibroblast growth factor 10 (Homo sapiens), sequence (O15520 whole entry, looked up): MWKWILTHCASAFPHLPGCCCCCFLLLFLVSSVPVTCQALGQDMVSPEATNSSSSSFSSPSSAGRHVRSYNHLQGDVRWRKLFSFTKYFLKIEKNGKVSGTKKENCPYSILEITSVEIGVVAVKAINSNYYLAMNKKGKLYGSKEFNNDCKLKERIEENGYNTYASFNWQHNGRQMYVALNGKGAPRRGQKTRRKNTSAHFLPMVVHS

[16] = system: glycogen synthase kinase-3 (GSK3A per assay name; protocol says GSK3B); assay: GSK3 binders on small-molecule microarrays, primary screen, biochemical, small-molecule microarray, 635 nm fluorescence, GSK3A (AID 1103); conditions: small-molecule microarray binding, fluorescence 635 nm; higher = more signal; also: the record names both GSK3A and GSK3B
[17] = target: Epidermal growth factor receptor (Homo sapiens) (UniProt P00533); assay: EGFR binders on small-molecule microarrays, primary screen, biochemical, small-molecule microarray, 635 nm fluorescence (AID 1104); conditions: EGFR binding, higher = more signal;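 also: score merges 667 nm emission intensity with spot signal to noise over triplicate slides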
Epidermal growth factor receptor (Homo sapiens), sequence (P00533 whole entry, looked up): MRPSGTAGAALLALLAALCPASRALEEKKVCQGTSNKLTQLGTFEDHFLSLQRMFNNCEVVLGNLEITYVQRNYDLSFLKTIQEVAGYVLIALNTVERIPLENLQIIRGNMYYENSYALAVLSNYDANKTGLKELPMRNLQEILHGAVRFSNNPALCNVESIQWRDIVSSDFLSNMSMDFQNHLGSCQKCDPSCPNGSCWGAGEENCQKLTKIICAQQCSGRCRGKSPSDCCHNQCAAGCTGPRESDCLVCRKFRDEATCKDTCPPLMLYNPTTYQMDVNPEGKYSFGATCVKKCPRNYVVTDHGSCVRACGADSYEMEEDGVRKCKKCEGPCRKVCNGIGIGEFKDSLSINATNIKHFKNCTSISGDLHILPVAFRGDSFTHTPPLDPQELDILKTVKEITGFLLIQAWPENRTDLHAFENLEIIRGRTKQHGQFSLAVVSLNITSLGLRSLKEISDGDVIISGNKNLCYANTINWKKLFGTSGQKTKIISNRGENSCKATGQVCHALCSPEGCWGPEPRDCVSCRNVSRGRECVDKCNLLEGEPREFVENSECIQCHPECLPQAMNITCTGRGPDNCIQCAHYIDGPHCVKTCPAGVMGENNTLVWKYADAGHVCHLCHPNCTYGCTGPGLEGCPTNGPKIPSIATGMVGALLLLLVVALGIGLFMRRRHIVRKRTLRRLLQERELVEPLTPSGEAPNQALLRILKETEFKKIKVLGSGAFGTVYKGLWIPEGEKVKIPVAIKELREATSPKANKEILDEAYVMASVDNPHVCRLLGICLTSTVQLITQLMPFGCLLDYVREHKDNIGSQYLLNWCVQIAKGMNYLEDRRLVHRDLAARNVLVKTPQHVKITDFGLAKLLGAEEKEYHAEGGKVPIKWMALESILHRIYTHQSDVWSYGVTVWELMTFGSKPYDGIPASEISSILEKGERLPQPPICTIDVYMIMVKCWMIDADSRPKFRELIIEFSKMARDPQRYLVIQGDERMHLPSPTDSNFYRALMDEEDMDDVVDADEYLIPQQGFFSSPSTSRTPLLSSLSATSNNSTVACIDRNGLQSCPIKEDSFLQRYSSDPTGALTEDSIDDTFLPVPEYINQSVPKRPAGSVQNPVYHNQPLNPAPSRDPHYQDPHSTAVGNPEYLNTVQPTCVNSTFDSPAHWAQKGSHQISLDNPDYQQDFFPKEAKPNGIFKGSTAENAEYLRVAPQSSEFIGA

[18] = target: Follistatin-related protein 3 (Homo sapiens) (UniProt O95633); assay: FSTL3 binders on small-molecule microarrays, primary screen, biochemical, small-molecule microarray, 635 nm fluorescence (AID 1105); conditions: FSTL3 binding, higher = more signal;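 also: score merges emission near 667 nm and signal to noise per printed spot across three slides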
Follistatin-related protein 3 (Homo sapiens), sequence (O95633 whole entry, looked up): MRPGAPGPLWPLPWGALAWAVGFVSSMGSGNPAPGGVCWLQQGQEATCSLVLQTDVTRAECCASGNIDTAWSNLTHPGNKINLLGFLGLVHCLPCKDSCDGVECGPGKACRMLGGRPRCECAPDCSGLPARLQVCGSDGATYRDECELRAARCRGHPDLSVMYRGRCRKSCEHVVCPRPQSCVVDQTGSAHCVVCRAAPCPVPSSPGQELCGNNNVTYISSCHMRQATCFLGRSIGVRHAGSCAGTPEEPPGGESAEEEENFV

[19] = target: Dickkopf-related protein 1 (Homo sapiens) (UniProt O94907); assay: DKK1 binders on small-molecule microarrays, primary screen, biochemical, small-molecule microarray, 635 nm fluorescence scan (AID 1106); conditions: DKK1 binding, higher = more signal;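 also: score merges emission near 667 nm with signal to noise over three replicate slides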
Dickkopf-related protein 1 (Homo sapiens), sequence (O94907 whole entry, looked up): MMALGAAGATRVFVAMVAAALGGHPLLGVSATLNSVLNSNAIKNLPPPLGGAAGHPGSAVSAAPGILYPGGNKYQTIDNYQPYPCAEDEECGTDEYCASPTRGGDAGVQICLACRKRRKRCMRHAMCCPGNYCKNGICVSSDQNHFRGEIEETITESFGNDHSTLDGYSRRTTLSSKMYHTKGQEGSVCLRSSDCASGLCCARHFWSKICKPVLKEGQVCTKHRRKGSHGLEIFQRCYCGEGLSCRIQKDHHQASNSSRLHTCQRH

[20] = system: Inhibin beta A chain (activin A); assay: INHBA (activin A) binders on microarrays, primary screen, biochemical, small-molecule microarray, 635 nm fluorescence scan (AID 1107); conditions: small-molecule microarray binding, higher = more signal;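 also: mouse activin A protein probed at 4.33 µg/mL on printed slides; score merges bound-protein fluorescence near 667 nm with spot signal-to-noise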

Row | SMILES | composite z-score [1] | z-score [2] | z-score [3] | z-score [4] | composite z-score [5] | z-score [6] | composite z-score [7] | composite z-score [8] | composite z-score [9] | composite z-score [10] | composite z-score [11] | composite z-score [12] | composite z-score [13] | z-score [14] | composite z-score [15] | composite z-score [16] | composite z-score [17] | composite z-score [18] | composite z-score [19] | composite z-score [20]
1 | C=CCN1C(=O)[C@]2(O[C@H](CCn3cc(CCO)nn3)[C@@H]([Si](C)(C)c3ccc(OC)cc3)[C@@H]2C)c2cc(NC(=O)c3ccc(OC)cc3)ccc21 | 1.25 | 1.46 (inactive) | -1.22 (inactive) | 1.81 (inactive) | 0.807 | 1.94 (inactive) | 0.205 | 1.03 | 0.527 | -0.109 | 0.799 | 0.717 | 0.794 | 0.0559 (inactive) | 0.515 | 1.23 | 0.384 | 0.876 | 0.863 | 1.63
2 | CCOC(=O)C[C@H]1[C@H](OC(=O)c2ccccc2-c2ccccc2)[C@@H](NC(=O)c2ccc(-c3ccccc3)cc2)c2cc(OCCCO)ccc2N1C(=O)Cc1ccc(OC)cc1 | 0.362 | -0.39 (inactive) | -0.826 (inactive) | 0.27 (inactive) | 0.775 | -0.857 (inactive) | -0.0435 | 0.19 | 0.266 | 0.0651 | -0.0957 | -0.394 | -0.44 | -0.288 (inactive) | 0.295 | -0.189 | 0.147 | 0.38 | 0.428 | 0.701
3 | C=C(CCCC)/C(=C/C[C@@H](OC(=O)c1ccncc1)c1cccc(OCCO)c1)c1cc(C(=O)OC)ccc1OC | 1.36 | 0.526 (inactive) | -1.17 (inactive) | 0.289 (inactive) | 0.48 | 1.27 (inactive) | -0.0102 | 1.37 | 1.04 | 0.0376 | 0.953 | -0.0661 | 0.273 | 0.151 (inactive) | 0.74 | 0.764 | 0.53 | 0.933 | 0.438 | 0.482
4 | CC(C)[Si](OCC[C@H]1O[C@]2(C(=O)N(Cc3ccccc3)c3ccccc32)[C@@H](C)[C@@H]1[Si](C)(C)O)(C(C)C)C(C)C | 0.489 | 1.11 (inactive) | -0.259 (inactive) | 1.24 (inactive) | 0.414 | 1.05 (inactive) | -0.149 | -0.139 | -0.0636 | -0.109 | 0.54 | -0.0907 | -0.0768 | 0.467 (inactive) | -0.189 | -0.922 | -0.102 | -0.0398 | 0.0477 | 0.438
5 | C=CCC(OC(C)=O)[C@@H]1[C@@H](N(Cc2cc3ccccc3o2)C(=O)Cc2ccc(F)cc2)c2cc(OCCCO)ccc2N1C(=O)c1ccc(-c2ccccc2)cc1 (stereo not given in full) | -1.44 | -0.277 (inactive) | -0.801 (inactive) | -0.76 (inactive) | 0.292 | 1.64 (inactive) | -0.0598 | -0.737 | -1.02 | -0.178 | -0.271 | -0.168 | 0.512 | -1.05 (inactive) | -0.251 | -0.708 | -0.162 | -0.346 | 0.0578 | 1.18
6 | COC(=O)[C@@]1(Cc2ccccc2)[C@H]2c3cc(C(=O)N4CCCC4)n(CCN4CNCC4=O)c3C[C@H]2CN1C(=O)c1ccccc1 | -0.337 | -0.465 (inactive) | 0.826 (inactive) | -0.153 (inactive) | 1.93 | -0.0756 (inactive) | 0.154 | -0.113 | 0.494 | -0.013 | 0.0939 | 0.862 | 0.904 | 2.52 (inactive) | 0.0557 | 0.77 | 0.0908 | 0.47 | -0.292 | 1.05
7 | CCCCCCc1nc(-c2cc(C)c(OC)c(C)c2)cc2c1[Si](C(C)C)(C(C)C)O[C@H]2c1ccccc1 | -0.118 | 0.955 (inactive) | 0.659 (inactive) | -0.558 (inactive) | -0.685 | -0.54 (inactive) | -0.107 | -0.346 | -0.496 | -0.168 | -0.717 | -0.268 | 0.122 | 0.399 (inactive) | -0.915 | -0.849 | -0.394 | -0.677 | -0.302 | 0.621
8 | CO[C@H]1O[C@H](CO)[C@@H](OC(=O)Nc2ccccc2)[C@H](OC(=O)Nc2ccc3c(c2)OCO3)[C@@H]1OC(=O)Nc1ccc2c(c1)OCO2 | 1.53 | 0.058 (inactive) | -0.1 (inactive) | 3.14 (inactive) | 2.62 | 1.67 (inactive) | -0.0591 | -0.0087 | 0.845 | -0.117 | 1.51 | 0.355 | 0.749 | -0.368 (inactive) | 0.183 | 1.19 | -0.374 | 0.558 | 0.355 | 0.794
9 | C=CCc1cccc([C@@H]2[C@@H](C)CC[C@H]3C(=O)N4[C@H](c5cccc(CC=C)c5)[C@@H](C)CC[C@H]4C(=O)N23)c1 | 0.592 | -0.988 (inactive) | 0.0313 (inactive) | 6.6 (inactive) | 0.785 | 0.533 (inactive) | 0.0163 | 0.432 | 0.671 | -0.124 | 0.725 | -0.0603 | 0.175 | -1.34 (inactive) | 0.756 | 0.365 | 0.654 | 0.831 | 0.666 | 1.67
10 | C[C@]1(C(=O)NCCN2CCOCC2)c2ccccc2C(=O)N(Cc2ccccc2)[C@H]1c1ccc(CO)cc1 | -0.804 | 0.364 (inactive) | -0.304 (inactive) | -0.877 (inactive) | 2.99 | 0.0355 (inactive) | -0.0539 | -0.54 | -0.911 | -0.23 | 1.59 | -0.082 | 0.606 | -0.675 (inactive) | -0.632 | -0.748 | -0.491 | -0.824 | -0.396 | 0.519
